PubChem BioAssay (NCI)
This is part of a sample that, as a whole, favours compounds with a hit. Of some 83,000 tested, about 20% had one in any assay.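 Each cell line was grown in a 96-well plate and treated with one concentration of compound for 48 hours. Values below 10 were considered active.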 Calls of active or inactive are those of the source.

test system: MDA-MB-468 breast; experiment: NCI-60 one-dose screen, 48 h (100 = growth as untreated, 0 = no growth, -100 = all killed); conditions: 10 µM unless noted

SMILES	growth
COC(=O)[C@H](CSC)N(C)C(=O)[C@@H]1CSSC[C@@H](NC(=O)c2nc3ccccc3cc2O)C(=O)NCC(=O)N1C	61.3% (inactive)
CCOc1cc2ncc(C#N)c(Nc3ccc(OCc4ccccn4)c(Cl)c3)c2cc1NC(=O)/C=C/CN(C)C	-35.1% (active)
C=CCC(OC(C)=O)c1ccc(C(C)C)cc1 (centres undefined)	105% (inactive)
Cc1ccc(S(=O)(=O)NCN2C(=O)c3ccccc3C2=O)cc1	93.6% (inactive)
Cc1ccc(C(O)C2=CC(=O)c3ccccc3C2=O)cc1 (centres undefined)	96.5% (inactive)
C=CCn1c(SCC(=O)Nc2ccc(C(=O)/C=C/c3cc(OC)c(OC)c(OC)c3)cc2)nnc1-c1ccccc1	82% (inactive)
CC(=O)n1c(/C(C#N)=C/c2ccc(N(C)C)cc2)cc2ccccc21	14.2% (inactive)
CC(C)(C)OC(=O)NCc1ccc(CNc2c([N+](=O)[O-])cnc3ccccc23)cc1	22.2% (inactive)
CCOC(=O)C(=Cc1ccccc1[N+](=O)[O-])C(=O)OCC	34.3% (inactive)
CCOC(=O)c1cc(C(=O)c2ccc(OC)c(OC)c2)n2ccc(/C=C/c3cc[n+](CC(=O)c4ccc(OC)c(OC)c4)cc3)cc12	71.9% (inactive)
COc1ccc(-c2c[nH]c(C(=O)O)c2-c2cc(OC)c(OC)c(OC)c2)cc1	11.8% (inactive)
CN1C(=O)/C(=C/c2ccc(C(=O)Nc3ncc(Cc4cccc(Cl)c4)s3)cc2)SC1=S	37.7% (inactive)
O=C(CN1CCN(c2ccc(Cl)cc2)CC1)N1CCN(c2nnc(-c3ccc(Cl)cc3)c(-c3ccc(Cl)cc3)n2)CC1	87.5% (inactive)
Nc1ncc(-c2ccc3ncnc(N4CCc5cc(F)c(Cl)cc54)c3c2)cc1C(F)(F)F	-26.1% (active)
CC(C)[C@@]12C[C@@H](OC(=O)[C@H]3CO3)[C@@](C)(O1)[C@@H]1CC[C@@H](C)[C@H]1[C@@H]2OC(=O)/C=C/c1ccccc1	85.8% (inactive)
COc1cccc2c1C(=O)c1c(O)c3c(c(O)c1C2=O)C[C@@](O)(C(=O)CO)C[C@@H]3OC1C[C@H](N)[C@H](O)[C@H](C)O1 (some centres undefined)	-68.8% (active)
COc1cc(C2N=C(NNc3ccccc3)NC(C)=C2C(C)=O)ccc1O (centres undefined)	93.3% (inactive)
c1ccc(Nc2ccccn2)cc1	111% (inactive)
N#C/C(=C/N1C(=O)/C(=C/c2ccc([N+](=O)[O-])cc2)SC1=S)c1nc2ccccc2s1	84% (inactive)
Fc1cc2[nH]ncc2c2c3c(c(-c4cn[nH]c4C(F)(F)F)nc12)CCCC3	-20.3% (active)

SMILES	growth
Cn1c(-c2nonc2NC(=O)c2ccc(F)cc2)nc2ccccc21	99.5% (inactive)
Cc1[nH]c(C(=O)Nc2ccc(C(=O)N3CCNCC3)cc2OC(C)C)c(Cl)c1Cl	64.8% (inactive)
Cc1cc(N2CCN(C)CC2)nc(N(CCNc2ccnc3cc(Cl)ccc23)Cc2ccco2)n1	37.5% (inactive)
O=C(CSc1nc2sc3c(c2c(=O)n1-c1ccc(Cl)cc1)CCCC3)Nc1nc(-c2cccc(Br)c2)cs1	65.1% (inactive)
C=C(C)[C@@H]1CC[C@]2(C(=O)N3CCN(C)CC3)CC[C@]3(C)[C@H](CC[C@@H]4[C@@]5(C)C/C(=C/c6ccc(C(F)(F)F)cc6)C(=O)C(C)(C)[C@@H]5CC[C@]43C)[C@@H]12	107% (inactive)
CN1C(=O)C2(NN=C(c3cccc4ccccc34)S2)c2ccccc21 (centres undefined)	32.4% (inactive)
O=C1/C(=C/c2ccc(F)cc2)Sc2c(Br)cccc21	84.1% (inactive)
CC(=O)OCCCCN1C=C/C(=C\C(=O)n2ccc3ccccc32)c2ccccc21	98.4% (inactive)
CC(=O)N1N=C(c2cccc(Nc3ccncc3)c2)CC1c1ccccc1 (centres undefined)	79.8% (inactive)
CCOC(=O)c1c(-c2ccc(Cl)cc2)c(C#N)c(=O)n(-c2ccccc2CC)c1N	98.9% (inactive)
CCn1c(SCC(=O)Nc2cc(C(F)(F)F)ccc2Cl)nc2ccccc2c1=O	50.3% (inactive)
COc1ccc(Nc2cnc3cc(NS(=O)(=O)c4ccc(C)cc4)ccc3n2)cc1	46.1% (inactive)
COc1cc(C(=O)/C=C/c2cccc(Nc3ccnc4cc(Cl)ccc34)c2)cc(OC)c1OC	-49.5% (active)
CC(C)(C#N)c1cc(F)cc(C(=O)Nc2cc(Nc3ncccc3-c3ncnc4nc[nH]c34)ccc2F)c1	107% (inactive)
N#C/C(=C/c1ccc(O)c([N+](=O)[O-])c1)c1nc(-c2ccc([N+](=O)[O-])cc2)cs1	14.3% (inactive)
O=c1[nH]nc(-c2ccc(Br)cc2)c2sc(NC(=S)Nc3ccc(Cl)cc3)nc12	110% (inactive)
O=C(/C=C/C12c3ccccc3C(c3ccccc31)C1C(=O)NC(=O)C12)c1ccc(Br)cc1 (centres undefined)	42.7% (inactive)
CN1C(C(=O)Nc2ccccn2)=C(O)c2sc(Cl)cc2S1(=O)=O	98.7% (inactive)
CN(C)Cc1cc(C(C)(C)C)cc(Br)c1O	90.2% (inactive)
